# Bioassay records as filed in PubChem BioAssay.
# Tau ThT inhib – tau fibrillization inhibition (ThT binding). P10636. 2.1% of 270,000 active. recombinant tau K18 P301L, heparin-induced fibrillization, ThT fluorescence. Potency, µM (highest dose often 57.4 µM), for inactives: at the highest dose activity, negative = inhibition, most hits filed as inhibitors; also: potency is read from the fitted curve at half-maximal effect; nearly all actives have a fitted effect of over 55% in size
# Target sequence (P10636 561-689 P618L limits assumed): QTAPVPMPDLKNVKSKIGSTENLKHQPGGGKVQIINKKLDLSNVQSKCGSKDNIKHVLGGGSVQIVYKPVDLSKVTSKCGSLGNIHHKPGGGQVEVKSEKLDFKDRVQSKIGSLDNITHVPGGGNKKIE
#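 Using a mix of unlabeled (15 uM) and Alexa 594-labeled (0.24 uM) tau K18 P301L, heparin-triggered fibrillization over 6 hr at 37 C was scored by ThT fluorescence.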
# Tau fibril FP – tau fibrillization inhibition (FP) | P10636 | K18 P301L tau heparin fibrillization, Alexa594 FP, 6 h | Potency, µM (titrated, usually from 57.7 µM), for inactives: at the top dose activity, negative = inhibition, usual class: inhibitors | 0.39% of 280,000 active; also: potency is read from the fitted curve at half-maximal effect; nearly all actives have a fitted effect of over 55% in size
#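 Recombinant K18 P301L […], labeled with Alexa 594 at 0.24 uM over 15 uM unlabeled; heparin inducer 20 uM final; 37 C, 6 hr; FP endpoint.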
# Sfp PPTase inh – blocks B. subtilis Sfp PPTase activity; Q9F4F7; Biochemical Sfp PPTase activity, qHTS; Potency, µM, for inactives: largest response in the series, negative = inhibition, usual class: inhibitors; 3.5% of 310,000 active; AID 1490;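 also: the enzyme is Sfp with the accession as filed and its product quenches rhodamine fluorescence; potency is read from the fitted curve at half-maximal effect; 0% = enzyme reaction without inhibitor and -100% = no enzyme wells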
#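 Fluorescence-quenching assay: 15 nM Sfp-PPTase preincubated 15 min at room temperature with compound, then 5 uM rhodamine-CoA and 12.5 uM BHQ-2-labelled YbbR peptide added. Fluorescence (ex 525/em 598 nm) read at start and after 30 min; difference gives rate.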
# FBPA coupling cs – counter-screen for Giardia aldolase inhibitors: coupling enzyme system. coupling enzyme system counterscreen, AmpLite Red fluorescence. activity change, negative = inhibition, % at 58.2 µM, hits read low. 0.67% of 290,000 active; in the data active = activity change below about -30%
#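 Counterscreen of the coupled detection system alone, without aldolase: glyceraldehyde-3-phosphate coupling enzymes plus AmpLite Red readout. Compounds at 57.5 uM final, 10 min RT preincubation, 20 min RT reaction, fluorescence 525/598 nm.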
# JMJD2E inh – JMJD2E (human) inhibition; Potency, µM (titrated, usually from 57.1 µM), without a hit: top-dose activity change, negative = inhibition, hits mostly inhibitors; JMJD2E catalytic domain, FDH-coupled NADH fluorescence (FDH is formaldehyde dehydrogenase); 1.6% of 230,000 active; active = well fitted inhibition curve with a large enough effect, not every such curve was filed as active; inconclusive = small, poorly fitted or top-dose-only effect, or another doubt; inactive = no such curve, though single readings can be large or run the other way;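 also: potency is read from the fitted curve at half-maximal effect; 0% = wells with enzyme and -100% = buffer wells without enzyme; nearly all actives have a fitted effect of over 50% in size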
# Target sequence (B2RXH2 1-337 limits assumed): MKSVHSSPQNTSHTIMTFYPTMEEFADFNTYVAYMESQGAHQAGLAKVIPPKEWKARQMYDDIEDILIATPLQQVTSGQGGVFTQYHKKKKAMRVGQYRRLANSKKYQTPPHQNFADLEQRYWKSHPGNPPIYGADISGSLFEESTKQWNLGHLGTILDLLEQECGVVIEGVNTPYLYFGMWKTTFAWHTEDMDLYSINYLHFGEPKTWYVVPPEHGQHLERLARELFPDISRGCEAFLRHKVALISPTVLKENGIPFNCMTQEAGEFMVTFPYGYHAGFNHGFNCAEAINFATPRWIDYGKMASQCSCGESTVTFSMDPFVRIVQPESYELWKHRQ
# Tau fluor counter – counter-screen for tau fibril formation inhibitors; tau K18 P301L (four-repeat tau fragment) Alexa594 fluorescence, heparin fibrillization; Potency, µM (highest dose often 57.7 µM), for inactives: at the top dose activity change, negative = decrease; 0.93% of 280,000 active; AID 1463; also: potency is read from the fitted curve at half-maximal effect; nearly all actives have a fitted effect of over 55% in size
#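 Human K18 P301L tau (15 uM unlabeled plus 0.24 uM Alexa 594-labeled, final) in 100 mM sodium acetate pH 7 was mixed with compound and 20 uM heparin and incubated 6 hr at 37 C.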
# * marks the source's active call; other numbers are inactive results; u = inconclusive; x = no result given; ! = repeats disagree; [ ] = another dose, or the depositor's remark. Most compounds without a hit are left out; they make up all but 5.3% or so of the library. Unless noted, calls follow the shape of the dose curve; as a rule, active = well fitted curve in the direction sought with a large enough effect; inconclusive = small, poorly fitted or top-dose-only effect, or another doubt; inactive = no such curve, though single readings can be large; an effect the other way counts as inactive or inconclusive. Unless noted, % is scaled to controls: 0 for no effect and ±100 for the full control effect.
SMILES,Tau ThT inhib,Tau fibril FP,Sfp PPTase inh,FBPA coupling cs,JMJD2E inh,Tau fluor counter
CCOc1cc(N2CCOCC2)c(OCC)cc1NC(=O)c1ccc(C)cc1,-6%,9%,12%,-31*,u,-18%
CN1CCN(Cc2ccc(-c3ccc(Cl)cc3)o2)CC1,-4%,4%,5%,-3,-4%,4%
CCN1CCN(CC(=O)Nc2ccc(Cl)c(S(=O)(=O)N(C)C)c2)CC1,2%,5%,40µM*,-4,-4%,0%
CC(=O)Nc1ccc(NC(=O)CCCc2c[nH]c3ccccc23)cc1,u,9%,3%,3,-1%,-8%
CC(=O)Nc1nc(-c2ccc3c(c2)CC(C)N3C(=O)C2CC2)c(C)s1 (centres undefined),x,x,50µM*,0,x,x
CCN(c1ccccc1)S(=O)(=O)c1ccc2[nH]cc(C(=O)NCc3ccc(C)cc3)c(=O)c2c1,11%,3.5µM*,x,x,x,u
CN=c1scc(-c2ccccc2F)n1/N=C/c1ccc(O)c(O)c1O,14µM*,u,3.2µM*,-47*,10µM*,25µM*[quencher]
COC(=O)C1C(O)C(C)C(O)C(C)(O)/C=C\C=C(/C)C(=O)Nc2c(C)c(OC(C)=O)c3c(c2O)C(=O)C(C)=C2OCOC(=C23)/C(C)=C/C(C)(O)C(O)C(C)C1O (centres undefined),x,u,u,-42*,3.2µM*,4µM*[quencher]
Cc1sc2c(c1C)C(=O)NC(c1cccc(O)c1)N2 (centres undefined),u,-6%,40µM*,-2,-24%,-21%
C[C@H](NC(=O)[C@@H](N)Cc1ccc(O)cc1)C(=O)NCC(=O)N[C@H]1CSSC[C@@H](C(=O)O)NC(=O)[C@H](CO)NC(=O)[C@H]([C@@H](C)O)NC(=O)[C@H](Cc2ccccc2)NC(=O)[C@H]([C@@H](C)O)NC(=O)[C@H](CCCCN)NC(=O)[C@@H](Cc2c[nH]c3ccccc23)NC(=O)[C@H](Cc2ccccc2)NC(=O)[C@H](Cc2ccccc2)NC(=O)[C@H](CC(N)=O)NC(=O)[C@H](CCCCN)NC1=O,x,x,2%,0,x,x
CC1(OC(=O)c2ccc(Cl)nc2)C(=O)C=C2C=C(C3CC3)OC=C2C1=O (centres undefined),-15%,-5%,1%,-1,-4%,-11%
C[C@@H](/C=C/c1ccc2ccccc2c1)C1COC(=O)C[C@H]1O (some centres undefined),x,x,-12%,0,x,x
O=C(NCc1cccnc1)c1ccc(-c2cc(Cl)ccc2Cl)o1,-22%,9%,56µM*,-3,-2%,-27%
CCc1cc(SC#N)cc(CC)c1NC(=O)CCl,3.5µM*,7.1µM*,-9%,2,1%,-27%
O=C(O)c1ccccc1Nc1cc(Cl)c2nonc2c1[N+](=O)[O-],x,x,u,7,x,x
COc1ccc(-c2ccc(OC)c(C3C4C=CCCC4(C)C(=O)N3Cc3ccccc3)c2)cc1OC (centres undefined),x,x,u,1,x,x
O=C(N/N=C/C=C/c1ccco1)c1cccnc1,u,u,35µM*,-18,u,-21%
O=C(Nc1cc(Cl)cc(Cl)c1)c1ccc(F)c(S(=O)(=O)NCc2ccccc2Cl)c1,4%,8.9µM*,x,x,x,u
Cc1cccn2cc(COc3cccc([N+](=O)[O-])c3)nc12,u,-3%,-1%,-1,0%,-14%
O=C1CCCC=C1[C@H](CCc1ccccc1)OC(=O)c1ccc(Br)cc1,-18%[11.5 µM],3%[11.6 µM],-20%,3,x,-7%[11.6 µM]
O=C(COc1ccc2ccccc2c1)NNC(=O)Cc1ccccc1,-1%,3%,12%,0,8%,-2%
N#Cc1cccc(-c2nc(NCCN3CCOCC3)c3ccccc3n2)c1,x,x,11%,2,x,x
Cc1[nH]nc(N)c1-c1ccc(Cl)cc1,-1%,0%,23%,3,-11%,-4%
CCOC(=O)Cc1csc(NC(=O)NC2(C(F)(F)F)Oc3cc(Cl)c(Cl)cc3O2)n1,-18%,1%,u,-9,28µM*,-17%
O=C(O)COc1ccc2ccccc2c1,x,x,4%,2,x,x
SMILES,Tau ThT inhib,Tau fibril FP,Sfp PPTase inh,FBPA coupling cs,JMJD2E inh,Tau fluor counter
CCOc1ccc(-c2cnc(NCc3cccc4ccccc34)n2CCOC)cc1,x,x,56µM*,-1,x,x
N#Cc1cccc(-c2nc3cnc(Oc4cccc(Cl)c4)nc3n(C3CC3)c2=O)c1,x,x,7%,0,x,x
Cc1ccc2nc(NCCNC(=O)c3ccccc3)c(C#N)cc2c1,x,x,-6%,3,x,x
COc1ccc2c(c1)C(c1ccccc1C)CC(=O)O2 (centres undefined),-9%[81.4 µM],8%[81.3 µM],-9%,-5,x,u
Cn1c(O)c(/C=N/NC(=O)c2cc3ccccc3cc2O)c2ccccc21,x,x,15%,0,x,x
COC(=O)N1[C@H](C)C=C[C@]1(Cc1ccccc1)C(=O)NCc1ccc(N(C)C)cc1,-18%,-10%,-1%,-2,18µM*,-23%
CC1CCN(S(=O)(=O)c2ccc3ncn(CC(=O)Nc4ccccc4C(F)(F)F)c(=O)c3c2)CC1,1%,-10%,x,x,x,u
Cc1cc(C)cc(NC(=O)Nc2ccc3c(c2)CCC3)c1,x,x,18%,x,x,x
Cc1cc(NS(=O)(=O)c2ccc(N)cc2)nc(C)n1,x,x,8%,x,x,x
c1ccc(CNc2nc(-c3cccnc3)cs2)cc1,-13%,10%,35µM*,0,-4%,-7%
C[c-]1[c-](C)[c-](C)[c-](C)[c-]1C.[Fe].c1cc2nccc(N3CCCC3)[c-]2c1 (centres undefined),32µM*,u,89µM*!,-33*!,10µM*!,u
Cc1cccc(N2NC(=O)/C(=C/c3ccc(-c4ccc(Cl)c(C(=O)O)c4)o3)C2=O)c1,7.1µM*,u,-12%,9,u,u
COc1ccc(C2(C(=O)c3ccccc3)C(=O)c3ccccc3C2=O)cc1,14µM*,u,45µM*,-1,-2%,u
CCCC[C@H](NC(C)=O)C(=O)N[C@H]1CC(=O)NCCCC[C@@H](C(N)=O)NC(=O)[C@H](Cc2c[nH]c3ccccc23)NC(=O)[C@H](CCCN=C(N)N)NC(=O)[C@@H](Cc2ccccc2)NC(=O)[C@H](Cc2cnc[nH]2)NC1=O,x,x,5%,0,x,x
CCC(CC)C(=O)NCc1ccccc1Cl,3%,-6%,24%,0,2%,7%
C=C(C)CSC1=C(C#N)C(c2ccsc2)CC(=O)N1 (centres undefined),1%,-2%,28µM*,-6,u,2%
C=CCOC(=O)C(=O)/C=C/c1ccc2c(c1)Cc1ccccc1-2,u,11%,-25%,-3,3%,8%
CC1=NOC(=O)/C1=C\c1ccc(-c2cc(Cl)ccc2Cl)o1,u,-1%,18µM*,-3,-8%,-29%
CCCCCCCCCCCCCC[N+](C)(C)Cc1ccccc1,x,x,40µM*,x,x,x
CCCCn1c(=O)[nH]c(=O)c2c1nc(-c1ccc(-c3ccccc3Br)o1)n2CCOC,u,-6%,40µM*,-2,u,-6%
O=C(COC(=O)c1ccccc1Cc1ccccc1)Nc1ccc(SC(F)F)cc1,3%,25µM*,16%,2,-4%,u
Clc1ccc(N/N=C/c2cccnc2)cc1,u,12%,-7%,-2,-19%,16µM*[quencher]
CC(C)(C)C(=O)OCc1cc(=O)n2nc(C3CCCCC3)sc2n1,-10%,0%,x,x,x,2%
